An excerpt weighted towards active compounds, which were near 4.9% of everything screened.
CSC inhib: blocks cancer stem cells; cancer stem cell-like cells viability, luminescence; inhibition, % at 7.5 µM; 1.1% of 300,000 active; in the data active = inhibition above about 75%; inconclusive = no clear call, values can overlap the other calls; tested in HMLE shEcad cells
PP5 primary: inhibitors of human protein phosphatase 5 (PP5). P53041. purified PP5c, OMFP substrate fluorescence. inhibition, % at 6.7 µM. 0.18% of 320,000 active. AID 1987;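 active = inhibition above the campaign's mean inhibition across all tested compounds plus 3 SD, cut at about 9.5% in these data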;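 note: 0% = DMSO only and 100% = 100 µM cantharidin control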
Target sequence (P53041 whole entry, looked up): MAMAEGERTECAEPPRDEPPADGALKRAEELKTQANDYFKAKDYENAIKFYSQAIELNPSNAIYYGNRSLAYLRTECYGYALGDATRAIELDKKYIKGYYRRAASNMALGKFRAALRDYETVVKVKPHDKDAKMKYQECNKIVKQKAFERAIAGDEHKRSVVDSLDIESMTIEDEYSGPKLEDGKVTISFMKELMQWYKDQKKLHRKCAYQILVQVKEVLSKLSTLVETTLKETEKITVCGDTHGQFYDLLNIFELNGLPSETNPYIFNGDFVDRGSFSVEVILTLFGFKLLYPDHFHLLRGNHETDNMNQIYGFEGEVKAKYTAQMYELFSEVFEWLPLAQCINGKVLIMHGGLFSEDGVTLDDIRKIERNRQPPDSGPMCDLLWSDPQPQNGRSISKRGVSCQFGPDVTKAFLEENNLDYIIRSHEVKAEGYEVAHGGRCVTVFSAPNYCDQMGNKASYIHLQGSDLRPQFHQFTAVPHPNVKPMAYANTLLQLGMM
Calb FLC: affects C. albicans growth with fluconazole; C. albicans CaCi-2 (fluconazole-resistant clinical isolate) + fluconazole, Alamar Blue growth, 48 h; growth inhibition, % (no concentration beside the values); 0.57% of 300,000 active; AID 1979;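 active = growth inhibition above about 58% in most replicates, limit read from the data, passing the limit was not always enough; inconclusive = exactly half the replicates above a set limit; inactive = most replicates below a set limit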;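 note: all wells also contain fluconazole at 8 µg/ml as a sub-toxic cotreatment; 0% = median of DMSO wells and 100% = median of geldanamycin control wells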
Beta cell apopt: blocks beta cell apoptosis; INS-1E cytokine-induced death, ATP luminescence, 48 h; percent of positive-control rescue, neutral wells zero; protection from apoptosis, % (test concentration not listed); 0.8% of 300,000 active;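 active = Every replicate reaches about 75%, or at least half do and their mean reaches it too, limit read from the data; inconclusive = At least half of replicates reach the limit but their mean does not; inactive = Under half of replicates reach the limit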;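 note: 0% = cytokine-treated negative control wells and 100% = positive control rescue; higher means more ATP so stronger rescue from cytokine killing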
PP1 counter: PP1-alpha (human) inhibition in PP5 counter-screen; P62136; purified PP1alpha, OMFP fluorescence; inhibition, % at 6.7 µM; 0.9% of 320,000 active;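 active = inhibition above the mean inhibition of all tested compounds plus 3 SD, computed separately for each screening campaign, cut at about 15% in these data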
Mdm2-MdmX inh: human Mdm2/MdmX binding inhibition | inhibition, % at 8 µM | SaOS-2 split-luciferase Mdm2/MdmX complementation, luminescence | AID 485346 | 3% of 330,000 active | O15151+Q00987;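 active = inhibition of at least 50% at 8 µM in the primary screen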
Mdm2 MdmX conf: confirmation of human Mdm2/MdmX interaction inhibitors | shares compounds with Mdm2-MdmX inh | Mdm2-MdmX binding, luminescent assay | inhibition, % at 8 µM | 55% of 10,000 active; in the data active = inhibition above about 40%
FLuc counter: full-length luciferase inhibition in Mdm2/MdmX counter-screen; shares compounds with Mdm2-MdmX inh; SaOS-2 full-length luciferase counterscreen, luminescence; inhibition, % at 8 µM; 77% of 6,200 active; AID 504607;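 active = mean inhibition at 8 µM reaching about 37%, which flags the compound as non-specific, limit read from the data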;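 note: p53-null SaOS-2 cells with luciferase driven by a doxycycline-inducible promoter; compound on cells about two nights before reading with doxycycline added after day one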
* hit, by the source's call; ? = inconclusive; · = not tested or not shown.

SMILES	CSC inhib	PP5 primary	Calb FLC	Beta cell apopt	PP1 counter	Mdm2-MdmX inh	Mdm2 MdmX conf	FLuc counter
CCOC(=O)Cc1csc(/N=C/c2c(O)n(-c3ccc(C)c(C)c3)c(=O)c3ccccc23)n1	34	0	-1	70	0	73*	16	·
CCC1(C)Cc2ccccc2-c2[nH][nH]c(=O)c21 (stereo not drawn)	6	2	1	-9	-4	-3	·	·
COc1ccc(C(CCN2CCCC(C)C2)c2c(OC)cc(OC)c3c(-c4ccccc4)cc(=O)oc23)cc1 (stereo not drawn)	27	2	-14	51	7	100*	17	·
COc1cc(OC)c2c(-c3cccc(-c4sccc4C(C)=O)c3)cc(=O)oc2c1	·	·	·	·	·	72*	55*	55*
CCCNC(=O)[C@H]1N2C(=O)c3c(ccc(OC)c3OC)C2SC1(C)C (stereo partly drawn)	-3	0	-6	-4	2	-4	·	·
Clc1ccc(Cn2ncc3c(NCc4ccco4)ncnc32)c(Cl)c1	60	7	5	24	-1	74*	66*	31
S=C(N/N=C/c1ccc2c(c1)OCO2)NC1CC2CCC1C2 (stereo not drawn)	51	-2	3	11	-2	-35	·	·
Cc1nc(Sc2ccc(Br)cc2)c(C#N)c(C)c1[N+](=O)[O-]	83*	0	-7	0	-1	53*	32	·
Oc1ccc2ccccc2c1-c1sc(Nc2ccccc2)n[n+]1-c1ccc(F)cc1	6	2	6	-7	3	-27	·	·
O=C(NC1CC1)c1c(O)c2ccccc2[nH]c1=O	8	·	7	-1	·	59*	-6	·
Cc1ccc(C(=O)NC(=S)Nc2ccc(NC(=O)c3cccs3)cc2)cc1[N+](=O)[O-]	-8	1	-2	17	-6	48	·	·
CC1Cc2ccccc2N1S(=O)(=O)c1cccc(C(=O)NCCCO)c1 (stereo not drawn)	10	-1	0	-1	-1	1	·	·
CN(C)/C=C(/C(=O)c1ccccc1)n1cncn1	-11	1	3	-4	-4	7	·	·
COc1ccc(C(C(=O)NC2CCCCC2)N(C(=O)CCl)c2ccc(Cl)cc2)cc1 (stereo not drawn)	10	2	2	-18	4	100*	99*	49*
O=C(CSc1nc(-c2cccs2)cc(C(F)(F)F)n1)Nc1cc(OCC(F)(F)C(F)F)cc([N+](=O)[O-])c1	-13	3	11	21	-1	7	·	·
COc1cccc(CN(C)C(=O)CCNC(=O)c2ccc(Br)cc2)c1	-5	4	-9	3	-2	6	·	·
O=c1[nH]c(NC2CCCCC2)nnc1Cc1ccccc1	-15	-3	-3	3	-2	30	·	·
O=C(Nc1ccc(-n2ccc(C(F)(F)F)n2)cc1)Nc1cccc(Cl)c1	44	4	-16	116*	8	80*	30	82*
CCc1nc2ccc(C(=O)N(C)CC(=O)Nc3cccc(F)c3)cc2nc1CC	·	2	·	1	-2	9	·	·
COc1cc(Cl)c(C)cc1NC(=O)CSc1sc2c(O)cc(=O)[nH]c2c1C#N	-2	3	-3	-1	9	12	·	·
CCn1c(=O)c(C(=O)NNC(=O)c2ccccc2F)c(O)c2ccccc21	13	1	20	3	8	18	·	·
Cc1ccc(CNC(=O)C2CCCN(S(=O)(=O)c3ccc(F)cc3)C2)cc1 (stereo not drawn)	-18	·	?	-10	·	11	·	·
COc1ccc(/C=C2\SC(=O)N(CC(=O)Nc3cccnc3)C2=O)cc1OC	11	2	-5	-1	0	5	·	·
CC(=O)Nc1c(Cl)cc([N+](=O)[O-])c2ccccc12	-5	4	-3	-6	-4	31	·	·
COc1nc(-c2cccs2)cc(-c2ccc(C)cc2)c1C#N	49	2	8	-1	0	52*	55*	67*
O=C(CN1CCCCC1)Nc1cccc(Cl)c1	-9	2	6	-2	3	-9	·	·
O=C(CCCN1C(=O)/C(=C/c2cccc(Br)c2)SC1=S)Nc1cccnc1	-16	1	50	-9	1	78*	78*	63*

From PubChem
